Most compounds without a hit are left out; they make up all but 28% or so of the library.
CYP2C19 activ: human CYP2C19 activators, primary screen, biochemical, luminescence; Cytochrome P450 2C19 (Homo sapiens), P33261; activation factor at 5 µM; recombinant CYP2C19, luciferin-H EGE luminescence; active compounds read high; 0 = fully inhibited enzyme, 1 = untreated enzyme; 96,000 tested, under 10 active;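 active = activation factor of at least 2 at 5 µM in the primary screen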
PLK1 inh: human PLK1 kinase inhibitors, primary screen, biochemical, TR-FRET. Serine/threonine-protein kinase PLK1 (Homo sapiens), P53350. recombinant PLK1 kinase, TR-FRET peptide phosphorylation. inhibition, % at 10 µM. 97,000 compounds, 0.53% hits;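 active = inhibition of 50% or more in the single-concentration screen; inactive = inhibition below 50%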
Target sequence (P53350 whole entry, looked up): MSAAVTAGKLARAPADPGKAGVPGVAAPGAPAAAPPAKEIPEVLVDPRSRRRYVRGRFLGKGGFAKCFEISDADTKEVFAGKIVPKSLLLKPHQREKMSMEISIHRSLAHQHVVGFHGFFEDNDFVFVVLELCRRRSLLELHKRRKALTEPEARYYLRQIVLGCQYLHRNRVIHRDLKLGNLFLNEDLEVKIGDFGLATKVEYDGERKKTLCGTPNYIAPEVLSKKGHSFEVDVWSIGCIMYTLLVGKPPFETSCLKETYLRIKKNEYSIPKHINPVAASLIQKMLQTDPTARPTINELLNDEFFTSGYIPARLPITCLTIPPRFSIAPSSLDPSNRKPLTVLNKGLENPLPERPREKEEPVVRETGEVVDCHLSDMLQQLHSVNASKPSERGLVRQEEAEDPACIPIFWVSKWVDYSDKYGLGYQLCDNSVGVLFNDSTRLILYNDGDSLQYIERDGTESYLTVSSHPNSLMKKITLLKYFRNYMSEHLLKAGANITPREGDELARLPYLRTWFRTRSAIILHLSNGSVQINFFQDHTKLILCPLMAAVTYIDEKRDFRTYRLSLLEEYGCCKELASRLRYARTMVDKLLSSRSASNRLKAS
CYP2C9 activ: human CYP2C9 activators, primary screen, biochemical, luminescence; activation factor at 5 µM; 96,000 compounds, 1.4% hits; AID 1024, 2008; Cytochrome P450 2C9 (Homo sapiens), P11712; recombinant CYP2C9, luciferin-H conversion; active compounds read high; factor 1 = untreated enzyme, 0 = blocked;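 active = activation factor of 2 or more for CYP2C9 at a 5 µM dose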
CYP2C9 inhib: blockers of cytochrome P450 2C9 activity – biochemical, luminescence, ADME assay, primary screen; AID 777, 2007; P11712; 96,000 compounds, 20% hits; inhibition, % at 5 µM; CYP2C9 Supersomes, luciferin-H conversion;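 active = blocking of liver enzyme CYP2C9 beyond about 50% at 5 µM, limit read from the data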
CYP2C19 inhib: blockers of cytochrome P450 2C19 activity – biochemical, luminescence, ADME assay, primary screen; P33261; CYP2C19 Supersomes, luciferin-H EGE luminescence, 30 min; inhibition, % at 5 µM; 96,000 compounds, 21% hits;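 active = CYP2C19 inhibition above a set limit at 5 µM in the primary screen, cut at about 50% in these data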
PLK1 PBD inh: Plk1 polo box domain binding inhibitors, primary screen, biochemical, fluorescence polarization; Plk1 PBD phosphopeptide binding; inhibition, %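 (tested at about 20 µM)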; 97,000 compounds, 0.13% hits; AID 693, 2007; in the data active = inhibition above about 34%, passing the limit was not always enough
Of the large screens only hits and unclear results are named; the others gave an inactive call.

O=C(Nc1ccc(-c2noc(-c3cccs3)n2)cc1)c1cccnc1	none (no result: CYP2C19 activ, CYP2C9 activ, CYP2C9 inhib, CYP2C19 inhib)
CCOc1ccc(N(CC(=O)NCc2cccc(OC)c2)S(=O)(=O)c2c(C)noc2C)cc1	CYP2C19 inhib 60
CCn1c(N2CCN(C(=S)NCCc3ccccc3)CC2)nc2ccccc21	CYP2C19 inhib 56
CC(C)CC(c1nnnn1Cc1ccccc1)N1CCN(C(=O)c2ccco2)CC1 (stereo not given)	CYP2C9 inhib 65.3, CYP2C19 inhib 87.4
Cc1ccc(S(=O)(=O)/N=C(/NC(=S)Nc2ccccc2)c2ccccc2)cc1	none
CC(=O)N1CCc2cc3nc(C)cc(C)c3cc21	none
COc1ccccc1N1CCN(C(=O)CSc2ccccc2)CC1	none
Cc1ccc(C(=O)NC(=S)NCC2CCCO2)cc1 (stereo not given)	CYP2C19 inhib 68
O=C(NCC1CCCO1)c1cccs1 (stereo not given)	none
O=C(CCCNS(=O)(=O)c1ccccc1)NCc1ccco1	none (no result: PLK1 inh, PLK1 PBD inh)
CCN(CC)c1ncccc1C(=O)NCc1cccs1	CYP2C9 inhib 65, CYP2C19 inhib 99
COc1ccc(N(CC(=O)NN=C2CCCC2)S(=O)(=O)c2ccccc2)cc1	CYP2C19 inhib 51.4
N/C(=N\OC(=O)Nc1ccc(Cl)cc1)c1ncc(C(F)(F)F)cc1Cl	none
Cc1nnc(NC(=O)CSc2nnc(-c3ccoc3C)n2CC(C)C)s1	none
CCCCNC(=S)NNC(=O)CCn1nc(C)c(Br)c1C	none
CCCc1cc(C(=O)NCCc2ccc(OC)c(OC)c2)no1	CYP2C9 inhib 68, CYP2C19 inhib 94
O=C(NCCO)c1ccc2[nH]c3c(c2c1)CCCC3	CYP2C19 inhib 82.7
Cc1onc(-c2ccccc2Cl)c1C(=O)Nc1sc2c(c1C#N)CCC2	CYP2C9 inhib 100, CYP2C19 inhib 98
O=C(c1cccc(S(=O)(=O)N2CCCC2)c1)N1CCN(c2ccccc2F)CC1	CYP2C9 inhib 80, CYP2C19 inhib 93
CCN1CCN(C(=O)c2ccc(Cn3c(=O)[nH]c4cc(OC)c(OC)cc4c3=O)cc2)CC1	none
CCOc1ccc(N(CC(=O)Nc2cccc(F)c2)S(=O)(=O)c2c(C)noc2C)cc1	none
Cc1cc(-n2nc(C)cc2C)n2nc(C)c(-c3ccc(Cl)cc3)c2n1	none
Cc1ccnc(SCc2nc3ccccc3s2)n1	CYP2C19 inhib 92.5
C=CCn1c(N)c(C(=O)OCCC)c2nc3ccccc3nc21	CYP2C9 inhib 69, CYP2C19 inhib 77
COC(=O)Nc1ccc(S(=O)(=O)N2CCN(c3ccc(F)cc3)CC2)cc1	none
O=C(N/N=C/C=C/c1ccccc1)c1cccc(Br)c1	none
CCC(=O)Nc1ccc(C(=O)CSc2nc3ccccc3cc2CC)cc1	CYP2C9 inhib 88
CCCC1C(C#N)=C(N)Oc2n[nH]c(C(C)(C)C)c21 (stereo not given)	CYP2C9 inhib 70, CYP2C19 inhib 93 (no result: PLK1 inh, PLK1 PBD inh)
O=C(CCn1c(=O)oc2ccccc21)N1CCN(C(c2ccccc2)c2ccccc2)CC1	CYP2C9 inhib 66.2
COC(=O)c1ccc(NC(=O)CS(=O)(=O)Cc2ccccc2)cc1	none (no result: PLK1 inh, PLK1 PBD inh)
CCOc1ccc(-c2cc3nc(C4CCN(C(=O)OC(C)(C)C)CC4)c(C(=O)O)cn3n2)cc1	CYP2C9 inhib 80.7
O=C(Nc1cnccn1)c1cccc(C(F)(F)F)c1	none
COc1cc(S(=O)(=O)NCc2ccc3c(c2)OCO3)ccc1Cl	CYP2C19 inhib 100
Clc1ccc(-n2ncc3c(NCCN4CCOCC4)ncnc32)cc1	none
COc1cccc(C(=O)Nc2c(F)c(F)c(F)c(F)c2F)c1	none
CCOC(=O)CSc1nc2c(sc(=S)n2Cc2ccco2)c(=O)n1-c1ccc(F)cc1	CYP2C9 inhib 72, CYP2C19 inhib 56
CC(=O)Oc1ccc(C2OC(=O)c3ccccc3N2C(C)=O)cc1 (stereo not given)	none
CCCc1cc(C(=O)NCc2cccs2)no1	CYP2C19 inhib 74
O=C(c1ccc(Br)o1)N1CCN(Cc2ccc3c(c2)OCO3)CC1	CYP2C9 inhib 62, CYP2C19 inhib 90
COc1ccc2c(Cl)c(C(=O)NCCCn3ccnc3)sc2c1	CYP2C9 inhib 91, CYP2C19 inhib 98
CCCN(CCC)C(=O)Cc1coc2ccc3ccccc3c12	CYP2C19 inhib 63.9
Cc1ccc(C2NC(c3ccc(C)cc3)C(C)C(=NO)C2C)cc1 (stereo not given)	CYP2C9 inhib 51.3, CYP2C19 inhib 93.3
Cc1ccc(C)c(S(=O)(=O)NCc2ccc(C(=O)N3CCC(Cc4ccccc4)CC3)cc2)c1	none
O=C(Cn1cc([N+](=O)[O-])cn1)N1N=C(C(F)F)CC1(O)C(F)F (stereo not given)	none (no result: CYP2C19 activ, CYP2C9 activ, CYP2C9 inhib, CYP2C19 inhib)
O=C(C1CCC1)N1CCc2cc(S(=O)(=O)NC3CCCC3)ccc21	CYP2C9 inhib 83, CYP2C19 inhib 72
Cc1ccc(/C=c2\sc3n(c2=O)CN(c2ccc(Br)cc2)CN=3)o1	CYP2C9 inhib 62
CCn1c(CSCc2ccc(F)cc2)nnc1SCC(=O)N1CCN(c2ccccc2)CC1	CYP2C9 inhib 58, CYP2C19 inhib 80
O=C(c1ccc(CN2CCOCC2)cc1)N1CCN(Cc2ccccc2)CC1	none
O=C(c1ccc(Cl)cc1Cl)c1ncc(C(F)(F)F)cc1Cl	CYP2C19 inhib 53.0
CC(C)OCCCNC(=O)C(C)Oc1ccccc1 (stereo not given)	none
CCOc1cc(C2C(C(=O)c3ccccc3)=C(C(=O)OC)Nc3nnnn32)ccc1O (stereo not given)	none
CCN(CC)CCN1C(=O)c2ccccc2NC1c1cc(OC)c(OC)c(OC)c1 (stereo not given)	none
O=C(CSc1ccccc1)Nc1ccccc1N1CCOCC1	none
COc1ccc(C2=Nn3c(nnc3-c3ccncc3)SC2)cc1OC	CYP2C9 inhib 61
Cn1c(=O)[nH]c(=O)c2c1nc(SCCN1CCCCC1)n2CCCc1ccccc1	none (no result: PLK1 inh, PLK1 PBD inh)
C=CCn1c(SCC(=O)NCC2CCCO2)nnc1C1CCCCC1 (stereo not given)	none
O=[N+]([O-])c1ccc([C@H](O)[C@H](CO)N=Cc2ccccc2O)cc1	none
COc1ccc(/C=N/NC(=O)CCn2c3ccccc3c3ccccc32)cc1O	CYP2C9 inhib 96.9, CYP2C19 inhib 94.4
CCCn1c(SCC(=O)N2CCCc3ccccc32)nnc1-c1ccccn1	CYP2C19 inhib 79
O=C(O)CSc1nnc(-c2ccncc2)n1-c1ccc(Cl)cc1	CYP2C9 inhib 51.2
CN(C)S(=O)(=O)c1cc(S(=O)(=O)N(C)C)c(Cl)cc1N	none
Cc1noc(C)c1CSc1nnc2sc3ccccc3n12	CYP2C19 inhib 78
CCn1cc(-c2cc(C(F)(F)F)n3nc(C(=O)O)cc3n2)c(C)n1	none
O=C(C[n+]1cc2ccccc2c2ccccc21)c1ccccc1	CYP2C9 inhib 72, CYP2C19 inhib 55
c1c2c(cc3sc(N4CCOCC4)nc13)OCCO2	CYP2C19 inhib 87

Source: PubChem BioAssay
